Sampled rows, rich in hits. Any-hit rate of the full collection: about 1.2%.
RXFP1 ag: qHTS Assay for Agonists of the Relaxin Receptor RXFP1; Relaxin receptor 1 (Homo sapiens), Q9HBX9; HEK293T-RXFP1 cAMP TR-FRET, 30 min; response scale: percent of porcine relaxin response, buffer zero; Potency, µM (titrated, usually from 57.5 µM), for the others: at the highest dose activation, usual class: activators; 370,000 tested, 0.3% active; AID 2676, 2010; active means well fitted activation curve with a large enough effect; inconclusive means small, poorly fitted or top-dose-only effect; further: potency means the concentration at half of the fitted maximal effect; on the % scale 0 is the no-effect control and ±100 the full control effect; nearly all actives have a fitted effect of over 60% in size
Target sequence (Q9HBX9 whole entry, looked up): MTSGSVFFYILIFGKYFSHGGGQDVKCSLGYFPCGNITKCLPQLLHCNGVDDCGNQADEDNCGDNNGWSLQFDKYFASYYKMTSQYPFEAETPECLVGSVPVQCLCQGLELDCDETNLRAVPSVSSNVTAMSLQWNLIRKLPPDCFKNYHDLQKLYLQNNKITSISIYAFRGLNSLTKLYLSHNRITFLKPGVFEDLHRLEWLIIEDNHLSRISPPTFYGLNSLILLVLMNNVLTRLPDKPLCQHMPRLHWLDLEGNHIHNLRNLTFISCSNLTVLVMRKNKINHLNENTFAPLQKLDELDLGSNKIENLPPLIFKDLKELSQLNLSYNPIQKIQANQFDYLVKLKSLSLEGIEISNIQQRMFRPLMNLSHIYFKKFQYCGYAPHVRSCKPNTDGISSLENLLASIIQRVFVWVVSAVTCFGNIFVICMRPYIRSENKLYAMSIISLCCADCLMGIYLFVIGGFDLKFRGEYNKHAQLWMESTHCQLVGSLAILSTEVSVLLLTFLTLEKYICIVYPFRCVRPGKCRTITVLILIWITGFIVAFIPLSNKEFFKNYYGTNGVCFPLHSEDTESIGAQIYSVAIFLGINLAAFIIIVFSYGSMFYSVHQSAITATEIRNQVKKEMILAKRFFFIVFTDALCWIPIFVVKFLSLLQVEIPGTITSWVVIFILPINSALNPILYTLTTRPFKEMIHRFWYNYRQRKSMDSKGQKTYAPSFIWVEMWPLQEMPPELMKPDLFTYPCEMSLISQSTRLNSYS
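Agonist response is measured as cAMP accumulation in an RXFP1-transfected HEK293T line under PDE4 inhibition. Values are scaled between buffer-only and 29 nM porcine relaxin, and EC50s come from standard Hill equation fits.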
Akt phos inh: HTS Assay for Inhibitors of Akt Phophorylation: Primary Screen | Neuro2A IGF-stimulated pAkt S473 HTRF, 20 min; active compounds read low | activity change, % for hits at 50 µM | 360,000 tested, 0.32% active; in the data active means activity change below about -80%; inconclusive means mostly about -51% to -80%; further: on the % scale 0 is the no-effect control and ±100 the full control effect
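Neuro2A cells in DMEM with 0.5% FBS, overnight at 37 deg C, given compound at single 50 µM final, then IGF (6 nM final) for 20 min at 37 deg C. Lysed; phospho-Akt Ser473 by HTRF after 24 h, 665/615 ratio.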
gsp agonist: qHTS for Agonist of gsp, the Etiologic Mutation Responsible for Fibrous Dysplasia/McCune-Albright Syndrome: qHTS | gsp mutant cells, cAMP HTRF, 30 min | Potency, µM (doses to about 76.9 µM), for inactives: top-dose activation (cAMP increase), actives largely listed as activators | 340,000 tested, 0.13% active | AID 624287, 2012; active means well fitted activation curve with a large enough effect; inconclusive means small, poorly fitted or top-dose-only effect, or another doubt; inactive means no such curve, though single readings can be large or run the other way; cell line not stated here;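 further: phosphodiesterase inhibitor Ro 20-1724 added with compounds to block cAMP breakdown; potency means the concentration at half of the fitted maximal effect; nearly all actives have a fitted effect of over 60% in size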
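Cells stably selected in G418 were plated at 2000/well, grown 16-24 hr, then given compounds in DMSO with the PDE inhibitor […] (300 uM solution added) for 30 min at 37C; cAMP was read by HTRF.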
RXFP1 antag: qHTS Assay for Antagonists of the Relaxin Receptor RXFP1. Relaxin receptor 1 (Homo sapiens), Q9HBX9. HEK293-RXFP1, relaxin-stimulated cAMP HTRF, 30 min; active compounds read low. activity change, negative = inhibition, % at 57.5 µM. AID 1259400, 2018. 350,000 tested, 0.59% active;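 active means activity change of -60% or lower, but not beyond a set lower limit; inconclusive means change between -60% and -40%, or beyond the set limit; inactive means change above -40%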; further: on the % scale 0 is the no-effect control and ±100 the full control effect
gsp antag: qHTS for Antagonists of gsp, the Etiologic Mutation Responsible for Fibrous Dysplasia/McCune-Albright Syndrome: qHTS. gsp-mutant cells, cAMP HTRF, 30 min. AID 624288, 2012. Potency, µM (doses to about 76.9 µM), for the others: at the highest dose activity change, negative = inhibition, most hits filed as inhibitors. 340,000 tested, 0.4% active; calls by dose curve; cell line not stated here;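 further: intracellular cAMP measured with PDE inhibitor Ro 20-1724 present during compound exposure; potency means the concentration at half of the fitted maximal effect; on the % scale 0 is the no-effect control and ±100 the full control effect; nearly all actives have a fitted effect of over 65% in size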
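Cells, 2000/well, grown 16–24 h in DMEM 10% FBS with 0.5 mg/ml G418, then compounds plus […] (300 uM addition stock), 30 min at 37C. cAMP read by HTRF (cAMP-d2 and anti-cAMP antibody-K in lysis buffer) after 30 min RT.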
Active calls of the source: *; i = inactive; u = inconclusive; x = not tested or not shown; [ ] = dose if it differs, or a comment.

SMILES | RXFP1 ag | Akt phos inh | gsp agonist | RXFP1 antag | gsp antag
O=C(O)C1CCN(c2nc(-c3ccccc3)c3cc(Br)ccc3n2)CC1 | u | i | 46%[15.4 µM] | -16 | u
Cc1c(C(=O)OCC(=O)c2c(N)n(CC(C)C)c(=O)n(C)c2=O)oc2ccccc12 | -2% | i | u | -6 | -13%
COc1ccc(NC(=O)C/C(C)=N/NC(=O)c2ccco2)c([N+](=O)[O-])c1 | 3% | i | u | -66* | 3%
CC(C)Cc1ccc(C(C)/C=C2/CCC(CN3CCCCC3)C2=O)cc1 (centres undefined) | x | i | 19% | -21 | 7%
Cc1ccc(CNc2nc(-c3ccco3)nn2S(C)(=O)=O)cc1 | -1% | x | x | 1 | x
CC1CN(Cc2c(O)ccc3c2oc(=O)c2ccccc23)CC(C)O1 (centres undefined) | 25% | i | 28µM* | 7 | 0%
Cc1oc2cc(Br)c(O)c(Br)c2c1-c1ccccc1 | 0% | i | 9%[15.4 µM] | -101* | -13%
O=c1[nH]c2ccc(S(=O)(=O)N3CCC(Cc4ccccc4)CC3)cc2o1 | 2% | i | 8% | -6 | 25µM*
CCCCCCCCCn1c2c(c(=N)c3c1CCC3)CCCC2 | -1% | i | u | -81* | -1%
COc1ccc(/C=N\NC(=O)c2ccccc2Cl)cc1COc1c(F)c(F)c(F)c(F)c1F | 0% | i | 18%[15.4 µM] | -13 | -15%
O=C(Nc1cccc(C(F)(F)F)c1)C1CCCN(S(=O)(=O)c2cccc3nsnc23)C1 (centres undefined) | 14% | x | x | x | x
Fc1ccc(Nc2nc(SCc3ccccc3F)nc3ccccc23)cc1 | 1% | x | x | u | x
CC(=O)c1cccc(OCc2cc(C(=O)N3CCC(N4CCCCC4)CC3)no2)c1 | 0% | i | 15% | -81* | -3%
COc1cc(/C=C2\SC(=S)NC2=O)ccc1OS(=O)(=O)c1ccccc1 | -4% | x | x | x | x
CC(NCc1ccc(OCc2ccc(Cl)cc2)cc1)C(O)c1ccccc1 (centres undefined) | 2% | i | -3%[15.4 µM] | -100* | 5%
O=C(NCc1ccccn1)c1ccc(Cn2c(=S)[nH]c3ccc(Br)cc3c2=O)cc1 | 2% | i | 5%[15.4 µM] | -12 | u
CN1C[C@H]2c3ccccc3Oc3ccc(Cl)cc3[C@@H]2C1 | x | x | x | -16 | x
CSc1ccc(-c2nc3cccc(C)n3c2Nc2ccc3c(c2)OCO3)cc1 | 10% | x | x | -2 | x
CN(C)S(=O)(=O)c1cccc(NC(=S)Nc2cccc3cnccc23)c1 | -5% | i | 19% | -71* | -13%
COc1ccc(S(=O)(=O)NCCc2c[nH]c3ccc(C)cc23)cc1 | 1% | i | u | -8 | 32µM*
CCN(CCNC(=O)c1ccc(CSc2nc3ccncc3[nH]2)cc1)c1ccccc1 | 0% | i | -233% | x | -6%
CSc1cc(-c2ccc(Cl)cc2)n(Cc2ccccc2)c(=O)c1C#N | 22µM* | i | -49% | 2 | 3%
N#C/C(=C\c1c(Cl)cccc1Cl)c1nc2ccccc2[nH]1 | -2% | i | u | -3 | -9%
O=C(NCc1ccccn1)C1CC(c2ccc(F)cc2)=NO1 (centres undefined) | 2% | -112%* | 7% | -5 | 10%
Cc1cc(-c2ccccc2)nc(SCc2ccc(C(=O)O)o2)n1 | -1% | i | -1% | -11 | -8%[15.4 µM]
SMILES | RXFP1 ag | Akt phos inh | gsp agonist | RXFP1 antag | gsp antag
CCc1ccc(N/C(SC)=C(/C#N)C(N)=O)cc1 | -2% | i | 3% | -9 | -5%
Cc1cc(N2C(=O)C(O)=C(C(=O)c3cc4ccccc4o3)C2c2ccc(Br)cc2)no1 (centres undefined) | 22µM* | i | 3.5µM* | 10 | -4%
COc1ccc(-c2nn(-c3ccccc3)cc2/C=C2/SC(=S)N(CCC(=O)O)C2=O)cc1 | 1% | i | -5%[15.4 µM] | -6 | 32µM*
Cc1cc(NC(=O)COC(=O)CCNS(=O)(=O)c2c(Cl)cccc2Cl)no1 | -4% | i | -17%[15.4 µM] | -69* | 1%
O=C(NCc1ccccc1)C(=O)Nc1c2c(nn1-c1ccc(F)cc1)CSC2 | 0% | x | x | -79* | x
NS(=O)(=O)c1ccc(N2CCCCS2(=O)=O)cc1 | x | x | x | 25 | x
CC(C)C[C@H](NC(=O)[C@H](Cc1ccccc1)NC(=O)c1cnccn1)B(O)O | x | x | x | 9 | x
Cn1cccc1/C=N/n1c(-c2ccc(C(C)(C)C)cc2)n[nH]c1=S | 5% | i | -31% | -64* | -19%
COc1cc(NC(=O)CC[C@H]2O[C@@H](n3cnc4c(NC(=O)c5ccccc5)ncnc43)[C@H](O)[C@@H]2O)cc(OC)c1OC | x | i | x | x | x
Nc1nnc(SCC(=O)Nc2cc(S(=O)(=O)N3CCOCC3)ccc2N2CCCC2)s1 | 9% | i | 20% | 7 | 9%
CN(C)/C=C1\C(=O)ON=C1c1ccccc1 | -1% | i | 14%[15.4 µM] | -20 | -8%
N#CSCC(=O)O | x | x | x | -21 | x
c1ccc(-n2cnc3cc(NCc4ccncc4)ccc32)cc1 | 2% | -103%* | -6% | 9 | -13%
Cc1cc(C)cc(C(=O)NCC(=O)N2CCC3(CC2)NCCc2[nH]cnc23)c1 | 1% | i | -137% | 11 | 3%
COc1ccc(-c2nnc(SCc3cc(=O)c4cc(C)cc(C)c4[nH]3)n2C)cc1 | 0% | x | x | -13 | x
COc1ccc2nc3oc(C(=O)NCCCOC(C)C)cc3cc2c1 | 6% | i | u | -7 | 50µM*
CSC1=NC(NCCCO)c2c(sc3c2CC(C)(C)OC3)N1 (centres undefined) | 3% | -101%* | 11% | -12 | 0%
CN1C(CSCC(F)(F)F)Nc2cc(Cl)c(S(N)(=O)=O)cc2S1(=O)=O (centres undefined) | x | x | x | -8 | x
OCCN(CCO)c1ccc2ccccc2c1 | 1% | i | u | -3 | -8%
CCOC(=O)Cc1csc(SCC(=O)c2c(N)n(CC(C)C)c(=O)n(C)c2=O)n1 | 2% | i | 3% | 7 | 11µM*
O=C(Nc1ccccc1)c1cccc2c(=O)c3c([nH]c12)CCCC3 | 0% | x | x | -6 | x
Cc1nn(C(C)C)c(C)c1CN1CCC(C(=O)Nc2cccc(-c3cccc(F)c3)c2)CC1 | 0% | i | 11% | -82* | -1%
C=Cc1ccc2c(c1)N(C)C(=C)S2 | 1% | i | -11% | -119* | 11%
COc1ccc(Br)cc1CNC(=O)CCCn1c(=O)c2cccn2c2ccccc21 | 11% | x | x | -40 | x
CC(=O)Nc1ccc(NS(=O)(=O)c2cc([N+](=O)[O-])ccc2C)cc1 | 2% | i | 7%[15.4 µM] | -4 | x
O=C(CSc1ccc2c(c1)OCCO2)NCCN1C(=O)CSC1=O | 3% | -109%* | 11% | 7 | 7%

Screening results as filed in PubChem.
